Measurements published in PMC4336329 (PLoS ONE, 2015).
Among all 310,000 compounds or so, about 14,000 (4.5%) showed an effect of 50% or more. Effects have a minus sign here. This excerpt belongs to a sample that is enriched for strong results.

Biological target: human ether-à-go-go-related gene (hERG) potassium channel (human, UniProt Q12809)
Test: primary screen, population patch clamp on CHO cells stably expressing hERG; higher = less effect of the substance
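Note: peak tail current of the secondary pulse compared with the same well before compound.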

human ether-à-go-go-related gene (hERG) potassium channel, sequence (Q12809 whole entry, looked up): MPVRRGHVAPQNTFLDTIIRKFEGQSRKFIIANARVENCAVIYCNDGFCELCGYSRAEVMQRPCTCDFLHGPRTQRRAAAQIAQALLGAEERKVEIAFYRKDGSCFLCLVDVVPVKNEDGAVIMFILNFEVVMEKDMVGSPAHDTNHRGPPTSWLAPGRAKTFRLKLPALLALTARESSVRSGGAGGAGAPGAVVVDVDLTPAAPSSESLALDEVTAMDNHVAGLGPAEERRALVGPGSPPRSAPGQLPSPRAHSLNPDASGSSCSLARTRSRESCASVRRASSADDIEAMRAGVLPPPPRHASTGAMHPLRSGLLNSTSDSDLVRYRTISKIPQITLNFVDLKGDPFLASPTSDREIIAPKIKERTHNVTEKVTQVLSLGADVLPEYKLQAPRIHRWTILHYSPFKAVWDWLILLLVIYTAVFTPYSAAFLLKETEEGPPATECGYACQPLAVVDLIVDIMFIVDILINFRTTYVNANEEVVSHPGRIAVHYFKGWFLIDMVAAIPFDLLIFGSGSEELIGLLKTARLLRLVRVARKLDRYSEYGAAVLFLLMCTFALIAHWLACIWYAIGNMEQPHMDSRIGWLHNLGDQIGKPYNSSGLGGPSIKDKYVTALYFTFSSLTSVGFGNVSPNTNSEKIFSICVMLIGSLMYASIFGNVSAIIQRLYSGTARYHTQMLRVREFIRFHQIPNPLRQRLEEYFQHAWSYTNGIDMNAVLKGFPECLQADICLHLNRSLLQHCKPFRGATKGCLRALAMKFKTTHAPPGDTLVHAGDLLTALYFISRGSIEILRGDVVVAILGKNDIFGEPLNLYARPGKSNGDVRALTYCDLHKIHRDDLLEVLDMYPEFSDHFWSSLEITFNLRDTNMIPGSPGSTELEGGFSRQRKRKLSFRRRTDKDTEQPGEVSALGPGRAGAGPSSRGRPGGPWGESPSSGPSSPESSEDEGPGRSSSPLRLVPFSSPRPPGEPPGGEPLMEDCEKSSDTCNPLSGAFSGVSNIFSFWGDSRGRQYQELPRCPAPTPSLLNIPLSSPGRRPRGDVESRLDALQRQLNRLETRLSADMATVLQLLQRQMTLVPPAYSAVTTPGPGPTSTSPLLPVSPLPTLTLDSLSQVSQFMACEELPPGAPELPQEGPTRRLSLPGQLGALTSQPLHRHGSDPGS

First: CC(C)C1Cc2c(sc3c2c(=O)n(Cc2ccccc2)c2nncn32)CO1 (centres unmarked)
Second: CCCSc1nc2c(c(=O)[nH]c(=O)n2C)n1Cc1ccccc1
The “hERG current change (%, negative = inhibition) at 10uM” value of the first is higher: -11% for the first, -17.4% for the second.

Compared with COc1ccc(N2C(=O)CC(N3CCN(S(=O)(=O)c4cc(C)ccc4C)CC3)C2=O)cc1 (centres unmarked), COc1ccc(NC(=O)CNc2cc(S(=O)(=O)N3CCOCC3)ccc2NCC2CCCO2)cc1 (centres unmarked) is lower in “hERG current change (%, negative = inhibition) at 10uM” value: -6.8% for the first, -18.3% for the second.

Compared with CC12C=CC3(O1)C(C(=O)N1CCCOC13)C2C(=O)O (centres unmarked), O=C(O)C1CCCC2CN3CCc4c([nH]c5ccccc45)C3C(O)C21 (centres unmarked) is higher in “hERG current change (%, negative = inhibition) at 10uM” value: -2.54% for the first, 13.7% for the second.

Going from CN(C)c1ccc(CN(C(=O)c2cc3ccccc3oc2=O)C2CCS(=O)(=O)C2)cc1 (centres unmarked) to Cc1ccc(CN(C(=O)c2cc3ccccc3oc2=O)C2CCS(=O)(=O)C2)cc1 (centres unmarked), the “hERG current change (%, negative = inhibition) at 10uM” value falls from -11.8% to -34%.

First: Cc1ccc(N(C(=O)c2cc3ccccc3oc2=O)C2C=CS(=O)(=O)C2)cc1 (centres unmarked)
Second: O=C(c1cc2ccccc2oc1=O)N(c1ccccc1)C1C=CS(=O)(=O)C1 (centres unmarked)
The “hERG current change (%, negative = inhibition) at 10uM” value of the first is lower: -6.15% for the first, 2.29% for the second.

Going from COc1ccc(CN(C(=O)c2cc3ccccc3oc2=O)C2CCS(=O)(=O)C2)cc1 (centres unmarked) to CCc1ccc(CN(C(=O)c2cc3ccccc3oc2=O)C2CCS(=O)(=O)C2)cc1 (centres unmarked), the “hERG current change (%, negative = inhibition) at 10uM” value falls from -18.9% to -56.5%.

Compared with Cc1cc(C)cc(N(C(=O)c2cc3ccccc3oc2=O)C2C=CS(=O)(=O)C2)c1 (centres unmarked), O=C(c1cc2ccccc2oc1=O)N(Cc1ccccc1)C1CCS(=O)(=O)C1 (centres unmarked) is higher in “hERG current change (%, negative = inhibition) at 10uM” value: -55.4% for the first, -12.2% for the second.

Going from CC(C)c1ccc(CN(C(=O)c2cc3ccccc3oc2=O)C2CCS(=O)(=O)C2)cc1 (centres unmarked) to O=C(NCc1ccc(-c2nc3ccccc3s2)cc1)c1cc2ccccc2o1, the “hERG current change (%, negative = inhibition) at 10uM” value rises from -62% to -1.71%.

First: CC1(C)CC(=O)C=C(Nc2ccc3c(c2)CCC3)C1
Second: CC(=O)NCCC(=O)N1CCCC(C(=O)c2ccc3c4c(cccc24)CC3)C1 (centres unmarked)
The “hERG current change (%, negative = inhibition) at 10uM” value of the first is higher: -2.73% for the first, -18.5% for the second.

Compared with O=C(Nc1ccccc1)NC1CCN(Cc2nnnn2C2CCCCC2)CC1, OCCC1CN(Cc2ccc3nsnc3c2)CCN1C1CCCC1 (centres unmarked) is higher in “hERG current change (%, negative = inhibition) at 10uM” value: -29.2% for the first, -25% for the second.

Compared with CCN1CCN(C(=O)c2ccc(CS(=O)Cc3ccc(C)cc3)o2)CC1 (centres unmarked), CCOC(=O)N1CCN(C(=O)c2cc(COc3ccc(F)cc3F)on2)CC1 is lower in “hERG current change (%, negative = inhibition) at 10uM” value: 11% for the first, -17.1% for the second.

First: Cc1ccc(N(C(=O)CNC(=O)c2ccco2)C(C(=O)NC2CCCC2)c2ccncc2)c(C)c1 (centres unmarked)
Second: COC(=O)c1ccc(C)c(NC(=O)c2ccc(CN3CCc4ccccc4C3)cc2)c1
The “hERG current change (%, negative = inhibition) at 10uM” value of the first is higher: 14.6% for the first, 6.57% for the second.

First: CCOc1ccc(NS(=O)(=O)c2ccc(NC(=O)C3CCCO3)cc2)cc1 (centres unmarked)
Second: N#Cc1ccc(NC(=O)CCc2ccc(S(=O)(=O)N3CCOCC3)cc2)cc1
The “hERG current change (%, negative = inhibition) at 10uM” value of the first is higher: 20.7% for the first, -51.5% for the second.

First: C/C(=N\NC(=S)NCc1ccccc1)c1ccc2ccccc2c1
Second: COc1ccc(S(=O)(=O)NC(C)CCc2ccccc2)cc1 (centres unmarked)
The “hERG current change (%, negative = inhibition) at 10uM” value of the first is higher: 15.9% for the first, -3.49% for the second.

Compared with CN(C)CCCNc1ccc(-c2n[nH]c(=O)c3ccccc23)cc1[N+](=O)[O-], CC(CS(=O)(=O)c1ccc2c(c1)NC(=O)CS2)C(=O)NCc1ccccc1Cl (centres unmarked) is lower in “hERG current change (%, negative = inhibition) at 10uM” value: 1.1% for the first, -0.823% for the second.

Going from COc1ccc(CC2(CO)CCN(Cc3ccc4c(c3)CCO4)CC2)cc1 to COc1ccc(CC2(CO)CCN(Cc3ccc4nsnc4c3)CC2)cc1, the “hERG current change (%, negative = inhibition) at 10uM” value rises from -65.7% to -58.9%.

Compared with OCC1(Cc2ccc(Cl)cc2)CCN(Cc2ccc3nsnc3c2)CC1, OCC1(CCc2ccccc2)CCN(Cc2ccc3nsnc3c2)CC1 is lower in “hERG current change (%, negative = inhibition) at 10uM” value: -61.5% for the first, -77.7% for the second.

First: COc1ccc(CC2(CO)CCN(Cc3nc(C(C)C)cs3)CC2)cc1
Second: O=C(c1cnsn1)N1CCC(CO)(Cc2ccc(Cl)cc2)CC1
The “hERG current change (%, negative = inhibition) at 10uM” value of the first is lower: -48.4% for the first, -43.7% for the second.

First: OCC1(Cc2ccccc2C(F)(F)F)CCN(Cc2ccc3c(c2)CCO3)CC1
Second: COc1ccc(C(=O)NCc2ccc3c(c2)CCO3)cc1
The “hERG current change (%, negative = inhibition) at 10uM” value of the first is lower: -28.7% for the first, 7.15% for the second.

Compared with CC(NS(=O)(=O)c1ccc(F)cc1)C(=O)Nc1ccc2c(c1)OCCO2 (centres unmarked), Cc1cc(NS(=O)(=O)c2ccc(NC(=O)N[C@H](C(=O)O)C(C)C)cc2)no1 is higher in “hERG current change (%, negative = inhibition) at 10uM” value: 13.2% for the first, 29.3% for the second.

First: CCOC(=O)c1ccc(N2C(=O)c3n[nH]c(C)c3C2c2ccco2)cc1 (centres unmarked)
Second: COc1ccc2c(c1OC)C(=O)N(c1ccc(O)cc1)C2
The “hERG current change (%, negative = inhibition) at 10uM” value of the first is lower: -5.29% for the first, 13.5% for the second.

Going from Cc1ncoc1C(=O)N1CCCC(CCC(=O)NCc2ccccc2F)C1 (centres unmarked) to O=C(CCc1ccccc1)Nc1ccc(S(=O)(=O)N2CCOCC2)cc1, the “hERG current change (%, negative = inhibition) at 10uM” value falls from -6.93% to -28.1%.

Compared with N#Cc1nc(COc2cccc(Cl)c2)oc1N1CCN(c2ccccc2)CC1, Cn1c(=O)[nH]c(=O)c2c1nc(CN(Cc1ccccc1)Cc1ccccc1)n2CCN1CCOCC1 is lower in “hERG current change (%, negative = inhibition) at 10uM” value: -4.18% for the first, -16.6% for the second.

Compared with COCCNC(=O)/C(C#N)=C/c1ccc(O)c([N+](=O)[O-])c1, CCSC1=C(C#N)C(c2cccc(O)c2)CC(=O)N1 (centres unmarked) is lower in “hERG current change (%, negative = inhibition) at 10uM” value: 14.7% for the first, 2.7% for the second.

Compared with CC(Oc1ccc(-c2ccccc2)c(F)c1)c1ccn(S(=O)(=O)c2ccc(F)cc2)n1 (centres unmarked), COc1ccccc1-c1ccc(Nc2cccc(C(F)(F)F)c2)nn1 is lower in “hERG current change (%, negative = inhibition) at 10uM” value: 16% for the first, 15.4% for the second.

Going from Cn1c(=O)[nH]c(=O)c2c1nc(SCCN1CCCCC1)n2CCCc1ccccc1 to Cn1c(=O)[nH]c(=O)c2c1nc(SCCN1CCCCC1)n2Cc1ccccc1, the “hERG current change (%, negative = inhibition) at 10uM” value falls from -69% to -78.9%.

Going from Cc1ccc(Cn2c(SCC(C)C)nc3c2c(=O)[nH]c(=O)n3C)cc1 to Cc1ccc(Cn2c(SCCN3CCCCC3)nc3c2c(=O)[nH]c(=O)n3C)cc1, the “hERG current change (%, negative = inhibition) at 10uM” value falls from 4.21% to -74.1%.

Going from Cn1c(=O)[nH]c(=O)c2c1nc(SCCO)n2CCCc1ccccc1 to Cn1c(=O)[nH]c(=O)c2c1nc(SCCN1CCOCC1)n2CCCc1ccccc1, the “hERG current change (%, negative = inhibition) at 10uM” value falls from -4.68% to -46.9%.

Going from Cn1c(=O)[nH]c(=O)c2c1nc(SCC(=O)O)n2Cc1ccccc1 to C=C(C)CSc1nc2c(c(=O)[nH]c(=O)n2C)n1Cc1ccccc1, the “hERG current change (%, negative = inhibition) at 10uM” value falls from -5.45% to -12.3%.

Compared with Cc1cccc(Cn2c(SCC(=O)Nc3ccccc3)nc3c2c(=O)[nH]c(=O)n3C)c1, COCCSc1nc2c(c(=O)[nH]c(=O)n2C)n1Cc1cccc(C)c1 is lower in “hERG current change (%, negative = inhibition) at 10uM” value: -30.2% for the first, -45.6% for the second.

First: Cc1ccc(Cn2c(N3CCCCCC3)nc3c2c(=O)[nH]c(=O)n3C)cc1
Second: Cc1cccc(Cn2c(SCCN3CCCCC3)nc3c2c(=O)[nH]c(=O)n3C)c1
The “hERG current change (%, negative = inhibition) at 10uM” value of the first is higher: 0.362% for the first, -79.1% for the second.

First: Cn1c(-c2ccc(Cl)nc2)nc2cc(Cl)ccc21
Second: Cc1cc(C)n(CCOc2ccc(Br)cc2)n1
The “hERG current change (%, negative = inhibition) at 10uM” value of the first is lower: -9.09% for the first, 1.08% for the second.

First: CC(C)CNC(=O)C1Nc2ccccc2C2C=CCC12 (centres unmarked)
Second: CCO[C@@H]1OC(C(=O)Nc2ccccc2)=C[C@H](C)[C@H]1CCCO
The “hERG current change (%, negative = inhibition) at 10uM” value of the first is lower: -6.43% for the first, 1.08% for the second.

Compared with COc1cccc(N(CC(=O)N/N=C(\C)c2cccs2)S(C)(=O)=O)c1, CC(=O)Nc1ccc(S(=O)(=O)N2CCN=C2C)cc1 is lower in “hERG current change (%, negative = inhibition) at 10uM” value: 6.58% for the first, 5.24% for the second.

First: CCN(CC)C(=S)NC(=O)Cc1ccccc1
Second: CN(C)C(=O)c1cc(C(=O)c2ccccc2Cl)c[nH]1
The “hERG current change (%, negative = inhibition) at 10uM” value of the first is higher: 16.1% for the first, 11.8% for the second.

Going from Cc1c(NC(=O)C(c2ccccc2)c2ccccc2)cccc1C(=O)O to CC(=O)c1cccc(NC(=O)COC(=O)CCc2ccc(S(=O)(=O)N3CCOCC3)cc2)c1, the “hERG current change (%, negative = inhibition) at 10uM” value falls from 16% to 6.05%.

Compared with CSc1nnc(NC(=O)c2ccc(C)c(S(=O)(=O)N3CCOCC3)c2)s1, N#Cc1ccc(NC(=O)CNc2cc(S(=O)(=O)N3CCOCC3)ccc2NCC2CCCO2)cc1 (centres unmarked) is lower in “hERG current change (%, negative = inhibition) at 10uM” value: 0.594% for the first, -70% for the second.

Compared with Cn1c(=O)[nH]c(=O)c2c1nc(SCCN1CCOCC1)n2Cc1ccccc1, COc1cc(C(=O)N/N=C/c2sc(N3CCOCC3)nc2-c2ccccc2)cc(OC)c1OC is higher in “hERG current change (%, negative = inhibition) at 10uM” value: -54.4% for the first, 3.33% for the second.

Going from Cc1onc(-c2c(Cl)cccc2Cl)c1NC(=O)NNc1ccccn1 to CSc1nc(C)c2c(n1)N(c1ccc(O)cc1)CC2, the “hERG current change (%, negative = inhibition) at 10uM” value rises from -11.7% to 4.88%.

Going from COc1ccc(N2CCc3c(C)nc4c(OC)cc(OC)cc4c32)c(OC)c1 to COc1ccc(N2CCc3c(C)nc4c(OC)cc(OC)cc4c32)cc1, the “hERG current change (%, negative = inhibition) at 10uM” value rises from -75.3% to -75%.

Compared with CCOc1ccc(N2CCc3c(C)nc(SC)nc32)cc1, COc1ccc(N2CCc3c(C)nc(SC)nc32)cc1 is higher in “hERG current change (%, negative = inhibition) at 10uM” value: -2.26% for the first, 3.4% for the second.

First: COc1ccc(N2CCCC2=N)c(OC)c1.Cl
Second: COc1ccc(N2C(=O)CCC2=O)c(OC)c1
The “hERG current change (%, negative = inhibition) at 10uM” value of the first is lower: 12.7% for the first, 20.7% for the second.

First: COc1cc(OC)c2nc(C)c3c(c2c1)N(c1ccc(O)cc1)CC3
Second: O=C(COC(=O)CCc1ccc(S(=O)(=O)N2CCOCC2)cc1)Nc1cccc(Cl)c1
The “hERG current change (%, negative = inhibition) at 10uM” value of the first is lower: -72.1% for the first, -30.3% for the second.

First: O=C(CNc1cc(S(=O)(=O)N2CCOCC2)ccc1NCC1CCCO1)Nc1ccc(C(F)(F)F)cc1 (centres unmarked)
Second: N#Cc1ccc(NC(=S)NC(=O)CCc2ccc(S(=O)(=O)N3CCOCC3)cc2)cc1
The “hERG current change (%, negative = inhibition) at 10uM” value of the first is lower: -30.4% for the first, 0.205% for the second.

For N#Cc1cccc(NC(=O)COC(=O)CCc2ccc(S(=O)(=O)N3CCOCC3)cc2)c1, the “hERG current change (%, negative = inhibition) at 10uM” value was -60.1%.
